# Compound activity from PubChem.
# Shown are actives, neighbours in structure and some others; about 19% of the full set was active somewhere.
# IL-1B inflam inh: blocks inflammasome-driven IL-1 beta release. THP-1 LPS/ATP IL-1B secretion, AlphaLISA, 16 h; hits give low values. activity change, % at 57.5 µM. 360,000 tested, 4.7% active. AID 743279; in the data active = activity change below about -50%; inconclusive = mostly about -30% to -49%
#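 THP-1 cells pretreated 1 hr with compounds (up to 57.5 uM final), then stimulated with LPS (250 ng/mL final) plus ATP (1.25 mM final); secreted IL-1B measured by AlphaLISA after 16 hr, decreased signal indicating inhibition.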
# TDP1 cell noCPT: qHTS for Inhibitors of human tyrosyl-DNA phosphodiesterase 1 (TDP1): qHTS in cells in absence of CPT; DT40 Tdp1-/- hTDP1 cells, no CPT, ATP luminescence, 48 h; Potency, µM (top dose mostly 46.2 µM), for the others: at the highest dose activity change, negative = growth inhibition, usual class: inhibitors; 420,000 tested, 15% active; note: potency is the fitted concentration of half-maximal effect; nearly all actives have a fitted effect of over 55% in size
#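 Luminescent ATP content (CellTiter-Glo) served as the growth readout. Knockout chicken DT40 cells expressing human TDP1 were exposed to compounds without camptothecin for a minimum 48 hr at 37 °C.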
# Giardia kill: Giardia lamblia killing; Giardia lamblia trophozoite viability; activity change, % at 7.66 µM, hits read low; 340,000 tested, 0.15% active; AID 540267; in the data active = activity change below about -80%; inconclusive = between about -30% and that limit;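 note: parasites exposed to compound for two days anaerobically before the ATP read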
#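 Anaerobic 48 hrs incubation at 37 deg C of 100 trophozoites/well with test compounds; ATPLite 1-Step luminescence, 15-30 min RT, reports cellular ATP as viability.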
# ELG1 DNA repair: blocks ELG1-dependent DNA repair in HEK293T cells; Potency, µM (doses to about 46.1 µM), without a hit: at the top dose activity change, negative = inhibition, hits mostly inhibitors; HEK293T ELG1-luciferase reporter, luminescence, 16 h; DNA damage induced by 5-fluorouridine; AID 504467; 330,000 tested, 2.3% active; note: potency is the fitted concentration of half-maximal effect; nearly all actives have a fitted effect of over 55% in size
#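 In this reporter screen, reduction of luminescence relative to DMSO vehicle indicated activity. Compounds and 5-fluorouridine were added together to 2,000 cells per well, incubated for 16 hr at 37 °C, then developed with ONE-Glo.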
# TDP1 cell CPT: DT40-hTDP1 cell growth loss with CPT; chicken DT40 Tdp1-/-;hTDP1 cells + 20 nM CPT, ATP luminescence, 48 h; Potency, µM (top dose mostly 46.2 µM), inactives show at the highest dose activity change, negative = growth inhibition, most hits filed as inhibitors; 420,000 tested, 12% active; note: potency is the fitted concentration of half-maximal effect; nearly all actives have a fitted effect of over 55% in size
#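 Cell growth measured by CellTiter-Glo luminescence after a minimum 48 h, 37 C compound exposure with 20 nM CPT in Tdp1-knockout DT40 cells stably expressing hTDP1, seeded 400/well; qHTS titration format.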
# TDP1 inh: inhibitors of human tyrosyl-DNA phosphodiesterase TDP1 | Q9NUW8 | recombinant TDP1, AlphaScreen DNA substrate cleavage | Potency, µM (titrated, usually from 130 µM), for the others: at the top dose activity change, negative = inhibition, hits mostly inhibitors | 350,000 tested, 0.28% active; note: potency is the fitted concentration of half-maximal effect; nearly all actives have a fitted effect of over 40% in size
# Target sequence (Q9NUW8 whole entry, looked up): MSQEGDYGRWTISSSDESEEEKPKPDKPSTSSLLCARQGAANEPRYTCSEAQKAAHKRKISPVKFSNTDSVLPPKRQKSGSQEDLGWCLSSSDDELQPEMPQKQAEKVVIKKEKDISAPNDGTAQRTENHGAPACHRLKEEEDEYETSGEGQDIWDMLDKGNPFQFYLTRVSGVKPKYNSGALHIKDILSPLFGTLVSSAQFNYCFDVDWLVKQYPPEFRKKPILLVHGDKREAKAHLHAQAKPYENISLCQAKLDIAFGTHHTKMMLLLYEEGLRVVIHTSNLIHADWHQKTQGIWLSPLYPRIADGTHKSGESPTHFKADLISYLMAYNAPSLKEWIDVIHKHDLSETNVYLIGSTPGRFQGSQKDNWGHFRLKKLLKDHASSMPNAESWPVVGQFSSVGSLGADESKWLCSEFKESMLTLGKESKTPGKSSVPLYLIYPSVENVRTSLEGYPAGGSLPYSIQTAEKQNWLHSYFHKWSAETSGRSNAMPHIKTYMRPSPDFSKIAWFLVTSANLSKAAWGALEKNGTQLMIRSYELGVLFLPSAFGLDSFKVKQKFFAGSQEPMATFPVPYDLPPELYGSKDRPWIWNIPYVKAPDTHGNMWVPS
#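 Enzyme-compound mixtures sat 15 min at room temperature, followed by a 5 min reaction with 15 nM final substrate and 10 min with AlphaScreen beads. Recombinant human Tdp1 was used at 1 nM final.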
# Active calls of the source: *; u = inconclusive; x = not tested or not shown; [ ] = another dose, or the depositor's remark. Unless noted, calls come from the whole dose curve; as a rule, active = well fitted curve in the direction sought with a large enough effect; inconclusive = small, poorly fitted or top-dose-only effect, or another doubt; inactive = no such curve, though single readings can be large; an effect the other way counts as inactive or inconclusive. % is set by controls: 0 for no effect and ±100 for the full control effect.
SMILES,IL-1B inflam inh,TDP1 cell noCPT,Giardia kill,ELG1 DNA repair,TDP1 cell CPT,TDP1 inh
CCn1c(/C=C/c2cc[n+](C)cc2)nc2ccccc21,-13,-4%,-18,-5%,-16%,x
Cc1cc(-c2csc(N)n2)c(C)n1CCc1ccccc1,-2,u,8,2%,23µM*,12%
O=C(NC(=S)NNC(=O)c1ccccc1O)c1ccc(F)cc1,51,u,u,2%,u,x
O=C(CCS(=O)(=O)c1cccc2nsnc12)Nc1ccc(F)cc1,x,u,x,x,-10%,6%
CC1CCN(S(=O)(=O)c2ccc3nc(NCc4ccccc4)ccc3c2)CC1,x,10µM*,x,x,10µM*,0%
Fc1ccc(Sc2nc(-c3ccccc3)nnc2C(F)(F)F)cc1,-120*,13µM*,-11,u,5.8µM*,3%
CCC(CC)N=C1NS(=O)(=O)c2cc([N+](=O)[O-])ccc21,24,21µM*,-14,-19%,u,-1%
CC(=O)n1cc([C@H]2C=C(C(=O)N3CCN(Cc4ccccc4)CC3)O[C@@H](OCc3ccc(CO)cc3)C2)c2ccccc21,0,7.3µM*,4,u,7.3µM*,5%
Cc1cccc(Cn2cc(C(=O)Nc3cc(F)ccc3F)ccc2=O)c1,x,16µM*,x,x,u,8%
Cc1cc(N2CCC(C)CC2)nc2ccc(NC(=O)CCC(=O)N3CCN(c4cccc(C(F)(F)F)c4)CC3)cc12,x,2.3µM*,x,x,3.3µM*,6%
COc1cc(-c2noc(CN3CCN(c4ccccc4)CC3)n2)cc(OC)c1OC,x,21µM*,x,x,u,9%
Oc1ccccc1-c1cc(-c2ccc(F)cc2)n[nH]1,18,15µM*,-1,u,u,x
CN(C)/C=C(\C(=O)c1ccccc1)c1nnnn1-c1ccccc1,-6,-16%,10,-3%,10%,3%
Cn1cccc1/C=N/NC(=O)CSc1nc2ccccc2[nH]1,-5,-13%,11,19%,5%,0%
N#Cc1ccc(NC(=O)Cn2cnc(S(=O)(=O)N3CCc4ccccc43)c2)cc1,48,u,5,-7%,u,1%
Cc1ccccc1S(=O)(=O)NC(=O)C1(C)CCN1C(=O)c1cccc2ccccc12 (centres undefined),15,-2%,x,x,-23%,x
CCOC(=O)c1cc2cc(OC)ccc2n1C1CCN(CCc2ccccc2)CC1,-10,u,x,x,u,x
COc1ccccc1C(=O)Nc1ccc2nc(N3CCC(C)CC3)cc(C)c2c1,x,16µM*,x,x,u,3%
COc1ccc(/C=C/C(=O)CC(O)(c2ccccc2)C(F)(F)F)cc1 (centres undefined),u,u,18,-21%,u,5%
COc1ccccc1-c1cncnc1Nc1ccccc1,x,-5%,x,x,u,x
COc1ccc(N(CC(=O)NCCSc2ccccn2)S(=O)(=O)c2ccccc2)cc1OC,29,u,-2,-2%,-13%,3%[0.0935 µM]
CN(CC(=O)Nc1ccc(Cl)c(C(F)(F)F)c1)C(=O)CCCNC(=O)c1ccc(Cl)cc1,-22,15µM*,9,-3%,21µM*,0%
CC(C)(C)[C@H]1COC(=O)[C@H](NC(=O)OCC2c3ccccc3-c3ccccc32)C/C=C\C[C@@H](CC(=O)N[C@H](CO)Cc2ccccc2)C(=O)N1,8,8.2µM*,-11,12%,7.3µM*,-7%
CCCCCCCCCn1ccc(=N)cc1,-94*,0.15µM*,0,0.41µM*,0.23µM*,-1%
CC(C)=CCC/C(C)=C/CC/C(C)=C/CCC(=O)OC/C=C(\C)CCC=C(C)C,x,-13%,x,x,-3%,x
SMILES,IL-1B inflam inh,TDP1 cell noCPT,Giardia kill,ELG1 DNA repair,TDP1 cell CPT,TDP1 inh
CCOc1ccc2oc(=O)cc(CN3CCN(Cc4ccc(F)cc4)CC3)c2c1,x,23µM*,x,x,16µM*,-5%
O=C(CSc1nccn1Cc1ccc(F)cc1)Nc1ccc(F)cc1F,0,-25%,-18,23µM*,-23%,5%
O=S(=O)(CCNCCc1ccccc1)NCc1ccccc1,-7,-3%,14,x,-6%,x
CSc1ccc(-c2ccc3c(c2)CC(CNC(=O)Cn2nc(C)nc2C)O3)cc1 (centres undefined),x,-21%,x,x,-24%,x
CCC(CO)Oc1cc(NCc2ccccn2)c2ncn(C(C)C)c2c1 (centres undefined),4,-7%,5,-13%,-21%,2%
CCCCCCN1C[C@@H](n2cc(-c3ccc(F)cc3)nn2)[C@H](O)C[C@@H]1c1ccc(Cl)cc1,-18,12µM*,x,x,12µM*,x
Cc1cccc(-c2ncc(CN3CCN(C4CCCC4)C(CCO)C3)cn2)c1 (centres undefined),4,2%,-23,12%,8%,8%
COc1cccc(/C=C2\Oc3cc(OCC(=O)N4CCCC4)ccc3C2=O)c1OC,-1,u,0,-19%,u,7%
COc1ccc(CCNC(=O)c2ccc3c(c2)OCCO3)cc1,-16,22%,-20,u,4%,1%
CCOC(=O)c1nc2c(=O)n(C)c(=O)n(C)c2n(C)c1=O,24,0%,u,x,3%,x
CS(=O)(=O)c1nc([N+](=O)[O-])nn1CCCc1ccccc1,-103*,13µM*,7,x,6.5µM*,x
CCOc1ccc(CN(C)c2nc(-c3cccnc3)nc3ccccc23)cc1OC,-93*,u,2,18µM*,13µM*,15%
CCN=c1scc(-c2ccccc2)n1/N=C/c1ccccn1,-58*,3.7µM*,u,u,4.1µM*,8%
COc1ccc(C2C(C#N)=C(N)N(c3sc4c(c3C#N)CCCC4)C3=C2C(=O)CC(C)(C)C3)cc1 (centres undefined),-2,u,-3,-12%,21µM*,6%
CCOC(=O)c1cnc(SC)nc1Oc1cccc(NC(=O)c2ccc(Cl)cc2)c1,1,23µM*,-4,-18%,u,-5%
O=C(N/N=C/c1cc2c(cc1Br)OCO2)c1c[nH]c2ccccc12,u,21µM*,28,-2%,u,5%
